The supplement of paper PMC8728848
About 410 targets per protein were measured; listed, in parts, are those with the strongest signals and a random draw of the rest.

How the values were obtained:
Assay in all cases: glycan array binding signal (z-score within array); higher = stronger binding
Details in all cases: glycan notation: IUPAC condensed, linker removed
[1] = target: GalNAc(a1-3)GalNAc(b1-3)Gal(a1-4)Gal(b1-4)Glc
Outline: (§1)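 Glycan array binding is given as a within-array Z-score, which can be read as non-binding when negative. The arrays, 3228 of them, came from the Consortium for Functional Glycomics database and were retained only where the protein sequence was available. Z-scores were averaged across arrays of the same protein sequence at different concentrations or buffers and across linkers.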

[2] = target: GalNAc(b1-3)Gal(a1-6)Gal(b1-4)Glc
Outline: as §1

[3] = target: GalNAc3S(b1-4)[Fuc(a1-3)]GlcNAc
Outline: as §1

Glc(a1-4)Glc = target: Glc(a1-4)Glc
Outline: as §1

GlcA(b1-3)Gal = target: GlcA(b1-3)Gal
Outline: as §1

[4] = target: GlcNAc(b1-2)Gal(b1-3)GalNAc
Outline: as §1

[5] = target: GlcNAc(b1-3)Gal(b1-4)GlcNAc(b1-2)Man(a1-3)[GlcNAc(b1-3)Gal(b1-4)GlcNAc(b1-2)Man(a1-6)]Man(b1-4)GlcNAc(b1-4)GlcNAc
Outline: as §1

[6] = target: GlcNAc(b1-3)Gal(b1-4)GlcNAc(b1-2)[GlcNAc(b1-3)Gal(b1-4)GlcNAc(b1-6)]Man(a1-6)[GlcNAc(b1-3)Gal(b1-4)GlcNAc(b1-2)Man(a1-3)]Man(b1-4)GlcNAc(b1-4)GlcNAc
Outline: as §1

[7] = target: GlcNAc(b1-3)Gal(b1-4)GlcNAc(b1-3)Gal(b1-4)GlcNAc(b1-2)Man(a1-3)[GlcNAc(b1-3)Gal(b1-4)GlcNAc(b1-3)Gal(b1-4)GlcNAc(b1-2)Man(a1-6)]Man(b1-4)GlcNAc(b1-4)GlcNAc
Outline: as §1

[8] = target: GlcNAc(b1-3)Gal(b1-4)GlcNAc(b1-3)Gal(b1-4)GlcNAc(b1-3)Gal(b1-4)GlcNAc(b1-2)Man(a1-3)[GlcNAc(b1-3)Gal(b1-4)GlcNAc(b1-3)Gal(b1-4)GlcNAc(b1-3)Gal(b1-4)GlcNAc(b1-2)Man(a1-6)]Man(b1-4)GlcNAc(b1-4)[Fuc(a1-6)]GlcNAc
Outline: as §1

[9] = target: GlcNAc(b1-3)Gal(b1-4)GlcNAc(b1-3)Gal(b1-4)GlcNAc(b1-3)Gal(b1-4)GlcNAc(b1-3)Gal(b1-4)GlcNAc(b1-2)Man(a1-3)[GlcNAc(b1-3)Gal(b1-4)GlcNAc(b1-3)Gal(b1-4)GlcNAc(b1-3)Gal(b1-4)GlcNAc(b1-3)Gal(b1-4)GlcNAc(b1-2)Man(a1-6)]Man(b1-4)GlcNAc(b1-4)GlcNAc
Outline: as §1

[10] = target: GlcNAc(b1-3)Gal(b1-4)GlcNAc(b1-6)[GlcNAc(b1-3)Gal(b1-3)]GalNAc
Outline: as §1

[11] = target: GlcNAc(b1-4)Gal(b1-4)GlcNAc
Outline: as §1

Kdn(a2-6)Gal(b1-4)GlcNAc = target: Kdn(a2-6)Gal(b1-4)GlcNAc
Outline: as §1

Man(a1-2)Man(a1-3)Man = target: Man(a1-2)Man(a1-3)Man
Outline: as §1

[12] = target: Man(a1-3)[Man(a1-6)]Man(a1-6)[Man(a1-3)]Man(b1-4)GlcNAc(b1-4)GlcNAc
Outline: as §1

[13] = target: Neu5Ac(a2-3)Gal(b1-3)GlcNAc6S
Outline: as §1

[14] = target: Neu5Ac(a2-3)Gal(b1-4)GlcNAc(b1-3)Gal(b1-4)GlcNAc(b1-3)Gal(b1-4)GlcNAc
Outline: as §1

[15] = target: Neu5Ac(a2-3)Gal(b1-4)[Fuc(a1-3)]GlcNAc(b1-3)GalNAc
Outline: as §1

[16] = target: Neu5Ac(a2-3)Gal(b1-4)[Fuc(a1-3)]GlcNAc6S
Outline: as §1

[17] = target: Neu5Ac(a2-3)[GalNAc(b1-4)]Gal(b1-4)GlcNAc
Outline: as §1

[18] = target: Neu5Ac(a2-3)[GalNAc(b1-4)]Gal(b1-4)GlcNAc(b1-3)GalNAc
Outline: as §1

Neu5Ac(a2-6)Gal = target: Neu5Ac(a2-6)Gal
Outline: as §1

[19] = target: Neu5Ac(a2-6)Gal(b1-3)GlcNAc(b1-3)[Gal(b1-4)GlcNAc(b1-6)]Gal(b1-4)Glc
Outline: as §1

[20] = target: Neu5Ac(a2-6)Gal(b1-4)GlcNAc(b1-2)Man(a1-3)[Neu5Ac(a2-6)Gal(b1-4)GlcNAc(b1-2)Man(a1-6)]Man(b1-4)GlcNAc(b1-4)[Fuc(a1-6)]GlcNAc
Outline: as §1

Neu5Ac(a2-6)GalNAc = target: Neu5Ac(a2-6)GalNAc
Outline: as §1

Neu5Ac(b2-6)GalNAc = target: Neu5Ac(b2-6)GalNAc
Outline: as §1

B1: Langerin K299A/K313A (Homo sapiens), Q9UJ71 (protein)
chain: STLNAQIPELKSDLEKASALNTKIRALQGSLENMSKLLKRQNDILQVVSQGWKYFKGNFYYFSLIPKTWYSAEQFCVSRNSHLTSVTSESEQEFLYKTAGGLIYWIGLTKAGMEGDWSWVDDTPFNKVQSARFWIPGEPNNAGNNEHCGNIAAPSLQAWNDAPCDATFLFICKRPYVPSEP
glycan array binding signal (z-score) [1]: 0.162
glycan array binding signal (z-score) [2]: 0.155
glycan array binding signal (z-score) [3]: -1
glycan array binding signal (z-score) (Glc(a1-4)Glc): -0.103
glycan array binding signal (z-score) (GlcA(b1-3)Gal): -0.832
glycan array binding signal (z-score) [4]: 0.486
glycan array binding signal (z-score) [5]: 0.619
glycan array binding signal (z-score) [6]: 3.64
glycan array binding signal (z-score) [7]: 0.828
glycan array binding signal (z-score) [8]: 5.83
glycan array binding signal (z-score) [9]: 2.75
glycan array binding signal (z-score) [10]: -0.82
glycan array binding signal (z-score) [11]: -0.886
glycan array binding signal (z-score) (Kdn(a2-6)Gal(b1-4)GlcNAc): 0.407
glycan array binding signal (z-score) (Man(a1-2)Man(a1-3)Man): -1.07
glycan array binding signal (z-score) [12]: -0.582
glycan array binding signal (z-score) [13]: -0.784
glycan array binding signal (z-score) [14]: 0.361
glycan array binding signal (z-score) [15]: 3.01
glycan array binding signal (z-score) [16]: 0.192
glycan array binding signal (z-score) [17]: -0.463
glycan array binding signal (z-score) [18]: 0.982
glycan array binding signal (z-score) (Neu5Ac(a2-6)Gal): 0.01
glycan array binding signal (z-score) [19]: 0.329
glycan array binding signal (z-score) [20]: 3.07
glycan array binding signal (z-score) (Neu5Ac(a2-6)GalNAc): -0.621
glycan array binding signal (z-score) (Neu5Ac(b2-6)GalNAc): -0.61
